Fluor 339 460: intrinsic fluorescence of library compounds, ex339/em460 – biochemical, MLSMR library, data from DPM-DC assay, artefact control, profiling panel; compound autofluorescence, ex339/em460 nm, NADH buffer; hits give high values; 1 = no-compound wells, NADH background; fluorescence fold increase at 10 µM; 65,000 tested, 5.5% active;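 active means at 10 µM, mean starting fluorescence two-fold or more over control wells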;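 further: signal is the first read of a kinetic run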
Spn MK inh: S. pneumoniae mevalonate kinase inhibition; inhibition, % at 10 µM; purified MK, PK/LDH-coupled NADH absorbance 340 nm; 65,000 tested, 0.48% active;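 active means ranked among the strongest by inhibition in the single 10 µM screen, a fixed top-ranked set picked for dose follow-up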
Spn DPM-DC inh: blocks S. pneumoniae diphosphomevalonate decarboxylase; calls only at 10 µM; purified DPM-DC, PK/LDH coupled NADH fluorescence; 65,000 tested, 0.49% active; AID 556;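 active means the 320 compounds with the highest percent inhibition in the single-dose primary screen, excluding strongly autofluorescent ones, cut at about 32% in these data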;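 further: kinetic rate of NADH fluorescence loss reporting ADP formed by the decarboxylase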
NADH coupling: inhibition of NAD/NADH coupling enzymes, library profiling. IC50, µM (doses to about 10 µM), inactives show at the top dose inhibition. coupled PK/LDH NADH assays, four targets. 65,000 tested, 0.02% active. AID 774;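 active means single-dose screening hits from any of four coupled enzyme assays that gave an IC50 when retested across doses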;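 further: the DPM-DC format reads NADH fluorescence rather than 340 nm absorbance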
A340 absorber: absorbance at 340 nm | compound absorbance at 340 nm, fold over control | fold change at 10 µM | AID 708 | 65,000 tested, under 10 active;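 active means at 10 µM dose, initial 340 nm absorbance at least 2 fold that of control wells; inactive means change under 2 fold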;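 further: initial absorbance extrapolated from kinetic A340 decline of NADH oxidation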
PMK inhibit: S. pneumoniae PMK inhibition; purified PMK, PK/LDH-coupled NADH absorbance 340 nm; inhibition, % at 10 µM; 65,000 tested, 0.49% active;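 active means top-ranked compounds by inhibition in the single 10 µM screen, taking a fixed number of the strongest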;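 further: 0% = full reaction with DMSO carrier and 100% = background rate without enzyme reaction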
* = called active by the depositor; i = inactive; nt = no result given; + = active, no number; [ ] = dose if it differs, or a comment. Shown are actives, neighbours in structure and some others; about 6.5% of the full set was active somewhere.

SMILES	Fluor 339 460	Spn MK inh	Spn DPM-DC inh	NADH coupling	A340 absorber	PMK inhibit
OCCCc1nc2n(n1)C(c1cccs1)C=C(c1ccccc1)N2 (configuration not stated)	2.1*	9	nt	9%	1.1	9
CCc1nc2ccccc2n(CCOCCn2c(=O)c(CC)nc3ccccc32)c1=O	1.3	6	i	2%	1	0
CC(=O)C(Sc1nn(C)c(=S)s1)C(=O)Nc1ccccc1 (configuration not stated)	1.1	6	i	6%	1.1	13
COCCCNC(=O)c1ccc(N2CCCC2)c(NS(=O)(=O)c2ccc(C)cc2)c1	1	8	i	11%	1.1	25*
CCN(CC)S(=O)(=O)c1ccc(NC(=O)c2cccc3c2C(=O)N(CCOC)C3)cc1	1.3	10	+	9%	0.98	18
Cc1cccc(N2CCN(C(=O)c3cn(C)c(=O)c4c3c3ccccc3n4C)CC2)c1C	1.9	0	i	6%	1	15
O=C(O)CCN1C(=O)c2ccc(NC(=O)c3cccs3)cc2C1=O	3.6*	12	nt	10%	1.1	8
CCOC(=O)C(C)Sc1nc(-c2ccco2)cc(C(F)(F)F)c1C#N (configuration not stated)	2.8*	12	i	8%	1.1	11
Cc1c(C(=O)NCc2ccc3c(c2)OCO3)sc2nc(-c3ccc(F)cc3)cn12	1.1	0	i	3%	1	9
COc1ccc(-c2cc(C(F)(F)F)n3nc(C(=O)N4CCCC4)cc3n2)cc1	2.2*	3	nt	8%	1.1	12
Cc1ccc2oc(-c3ccc(NC(=O)c4cccnc4)cc3)nc2c1	2.1*	8	i	3%	1.1	2
CCN(CC)c1ccc2c(C)c(CN3CCOCC3)c(=O)oc2c1	4.3*	9	nt	9%	1.1	9
CCOc1ccc2nc(C(C)O)[nH]c2c1 (configuration not stated)	1.1	7	i	15%	1.1	16
O=C(O)C(c1ccccc1)N1CCCC1 (configuration not stated)	1.1	5	i	2%	1	17
CCOC(=O)c1c(NC(=O)Cc2cccs2)sc2c1CCCC2	1.1	0	i	5%	1	16
COc1cccc(C2NC(=O)NC(C)=C2C(=O)OCCSC)c1OC (configuration not stated)	1.1	5	i	3%	1	4
COCCOC(=O)c1cc(C(=O)c2cc(F)ccc2O)coc1=N	2.4*	10	i	8%	1	16
COc1ccccc1CC(=O)N1CCN(c2cccc(C(F)(F)F)c2)CC1	1.1	11	i	10%	1	9
CCOC(=O)Cn1c(C)c(C#N)c2ccccc21	0.98	0	i	1%	1	3
O=C(c1c[nH]c2ccc(S(=O)(=O)N3CCOCC3)cc2c1=O)N1CCCC1	4.2*	4	nt	3%	1.1	1
N#Cc1cc2cc3c(cc2nc1N1CCCCC1)OCCO3	3*	5	i	11%	1.1	12
Cc1nc(NCc2ccco2)c2c3c(sc2n1)CCC3	1.1	4	i	2%	1	1
Cc1ccc(CNC(=O)c2cc3c(=O)n4ccccc4nc3n(Cc3ccco3)c2=N)cc1	2.3*	8	nt	7%	1	6
CCCCS(=O)(=O)NC1=NCN(CCOC(=O)c2ccccc2)CN1	1	10	i	4%	0.99	15
Cc1cc(N2CCN(C3CCCC3)CC2)n2c(nc3ccccc32)c1C#N	2.5*	9	nt	2%	1	8
SMILES	Fluor 339 460	Spn MK inh	Spn DPM-DC inh	NADH coupling	A340 absorber	PMK inhibit
CCCc1c(CC)c(=N)c2ccccc2n1C	3.5*	8	nt	6%	1.1	3
Cc1oc2cc(O)cc(C)c2c(=O)c1-c1cnn(-c2ccccc2)c1	1.2	0	i	2%	1	7
Cc1ccc(S(=O)(=O)c2cc3c(=O)n4ccccc4nc3n(CC3CCCO3)c2=N)cc1C (configuration not stated)	2.2*	3	+[fluoresces]	3%	1	14
COC(=O)CSc1ccc2c(N)c(C(=O)OC)sc2c1	2.5*	1	i	13%	1	15
Cc1nc2ccccc2cc1C(=O)NCc1ccco1	0.99	0	i	3%	0.98	12
CCN1CCN(CCCNC(=O)c2cc3cc4ccc(OC)cc4nc3o2)CC1	5.2*	2	nt	7%	1.1	12
O=C(CSCC(=O)N1CCCCC1)OCC(=O)c1c[nH]c2ccccc12	1	6	i	5%	1	9
O=C(Cn1cnc2c(nnn2Cc2ccc(F)cc2)c1=O)N1CCN(c2ccccc2)CC1	1.1	6	i	8%	0.98	18
CCc1cc(=O)oc2cc(C)c(CN3CCCC3)c(O)c12	1.1	0	i	1%	1	4
OCCOCCn1c2ccccc2c2ccccc21	1.1	7	i	4%	1	6
COc1ccccc1N1CCN(C(=O)c2ccc(Br)s2)CC1	1	9	i	3%	1	0
Cc1ccccc1COc1ccc(/C(O)=C2/C(=O)C(=O)N(CCCn3ccnc3)C2c2ccco2)cc1 (configuration not stated)	1.1	0	i	2%	1.1	7
COc1ccc2[nH]c(C)c(CN3CCCCC3)c(=O)c2c1	2.8*	8	i	8%	1	14
N#Cc1nc(-c2ccco2)oc1N1CCCC1	3.9*	14	nt	14%	1.1	13
CCC(=O)N1CCc2cc(S(=O)(=O)NCCCN(CC)Cc3ccccc3)ccc21	1.1	0	i	5%	1.1	16
CC1CCCN(C(=O)C2CCN(CC3CC=CCC3)CC2)C1 (configuration not stated)	1.1	25	i	11%	1.1	8
Cc1cccc(-c2nc(C#N)c(N3CCCCCC3)o2)c1	3.8*	8	nt	7%	1.1	6
CCCCOc1ccccc1C(=O)NCC(=O)O	1.1	7	i	5%	1	6
CCn1c2ccccc2c2cc(NC(=O)N3CCOCC3)ccc21	2.1*	9	i	10%	1.1	8
COc1ccccc1CC(=O)Nc1ccc(-c2nnc(-c3ccco3)o2)cc1	2.3*	9	nt	5%	1.1	1
Cc1cc(NC(=O)c2cc(-c3ccccn3)nc3ccccc23)no1	1.2	9	i	8%	1.1	14
O=C(NCc1ccco1)c1cc2ccccc2o1	1	0	i	0%	1	0
N#Cc1nc(-c2ccco2)oc1N1CCOCC1	3.9*	13	nt	14%	1	15
